Among the data in PubChem BioAssay (NCATS) are Potency and activity change, negative = inhibition values, retold here.

Assay [1] can be described thus: qHTS for Inhibitors of Plasmodium falciparum (DD2) proliferation (AID 504314).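 Note: parasite DNA measured by SYBR Green fluorescence after red cell lysis; plate controls were DMSO vehicle for no effect and artemisinin wells for full effect.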 A digest of the protocol:
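SYBR Green DNA-fluorescence growth assay: infected RBCs at 0.3% parasitemia, 2.5% hematocrit, 72 h compound exposure, 37C, 5% CO2; overnight lysis with dye at RT; normalized to 0.29 uM artemisinin and vehicle.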

For assay [2], the target named is ATP-dependent 6-phosphofructokinase (Trypanosoma brucei brucei) (UniProt O15648). As to the kind of experiment: qHTS Assay to Find Inhibitors of T. brucei phosphofructokinase: hit validation (AID 492961). Note: % is set by controls: 0 for no effect and ±100 for the full control effect. Put shortly:
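Luminescence from ADP-Glo reports ADP generated as T. brucei PFK (1.25 nM) phosphorylates 0.5 mM fructose-6-phosphate using 0.1 mM ATP. Reactions ran 45 min at room temperature, pH 8.0.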

Assay [3] deals with Ubiquitin carboxyl-terminal hydrolase 1 (Homo sapiens) (UniProt O94782). Briefly: Inhibitors of USP1/UAF1: Pilot qHTS (AID 504865).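 Note: rhodamine fluorescence freed from ubiquitin-rhodamine substrate followed over time; top concentration of the series differs between compounds; % is set by controls: 0 for no effect and ±100 for the full control effect; nearly all actives have a fitted effect of over 35% in size.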 A digest of the protocol:
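Deubiquitinase activity followed as kinetic rhodamine fluorescence release from 150 nM Ub-Rho. 1 nM USP1/UAF1 with compound, after 15 min room-temperature preincubation, in HEPES pH 7.8 buffer containing TCEP, EDTA, BSA and Tween-20.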

In assay [4] the target is Luciferin 4-monooxygenase (Photinus pyralis) (UniProt P08659). As to the kind of experiment: Biochemical firefly luciferase enzyme assay for NPC (AID 624030).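 Note: purified P. pyralis luciferase at 10 nM with luciferin and ATP substrate; 0% = DMSO and -100% = full luciferase inhibition by PTC124 control; nearly all actives have a fitted effect of over 70% in size.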 Put shortly:
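Purified P. pyralis luciferase at 10 nM in 50 mM Tris Acetate (final), luminescence read within 5 minutes of enzyme addition to compounds. Activity normalised to PTC124 versus DMSO; concentration-response curves classed by r2, magnitude and activity.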

Assay [5] in a line: S16 Schwann cell viability assay (CellTiter-Glo assay) (AID 624031).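 Note: cellular ATP luminescence as a viability measure; plate controls were DMSO-treated cells for no effect and cell-free wells for full effect; nearly all actives have a fitted effect of over 70% in size.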 Put shortly:
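Native S16 rat Schwann cells, 500-750 cells/well in DMEM with 10% FBS, dosed with compound after overnight culture and incubated 24h at 37 degree Celsius/5% CO2. Viability by CellTiter-Glo luminescence; % activity normalized to no-cell wells and DMSO-treated cells.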

Assay [6] in a line: S16 Schwann cell PMP22 intronic element firefly luciferase assay (AID 624032).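 Note: plate controls were DMSO for no effect and PTC124 positive control mean for full effect; nearly all actives have a fitted effect of over 30% in size.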 A digest of the protocol: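 Rat S16 Schwann cells stably carrying firefly luciferase driven by a PMP22 intronic element, in 10% FBS, treated 24 h at 37 C. ONE-Glo luminescence normalized to PTC124 control and DMSO (0%); curves classed by r2, magnitude and activity.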
A short description of assay [7]: S16 Schwann cell PMP22 intronic element beta-lactamase assay (AID 624044; calls by dose curve;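 note: 0% = DMSO and -100% = potassium clavulanate positive control; nearly all actives have a fitted effect of over 15% in size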). The conditions noted are these: S16 rat Schwann cells, PMP22 element beta-lactamase FRET, 24 h; ratio activity, negative = inhibition: at 38.3 µM (top of the series). A digest of the protocol:
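Beta-lactamase reporter under a PMP22 intronic regulatory element in stable S16 rat Schwann cells; 24 h compound exposure. 460 nm blue signal normalized between DMSO (0%) and potassium clavulanate, with 535 nm FRET tracking viability; curves classed by r2 and response.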

The next assay relates to CP203. Briefly: qHTS profiling for inhibitors of Plasmodium falciparum proliferation (AID 504749).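 Note: 0% = DMSO vehicle and full inhibition = artemisinin control; nearly all actives have a fitted effect of over 60% in size.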 The conditions noted are these: P. falciparum in erythrocytes, SYBR Green DNA, 72 h; series mostly up to 28.7 µM. A digest of the protocol:
(§1)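 Each compound contacts P. falciparum-infected red blood cells for 72 h at 37 C; lysis buffer (Tris, EDTA, saponin, Triton X, SYBR Green I) is added and fluorescence measured next morning; values normalized to controls.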

The next assay concerns CP215. The assay is described as above. The conditions noted are these: P. falciparum in erythrocytes, SYBR Green DNA, 72 h; series mostly up to 28.7 µM. A digest of the protocol: as §1
The next assay concerns CP266. Described as above. The conditions noted are these: P. falciparum in erythrocytes, SYBR Green DNA, 72 h; series mostly up to 28.7 µM. A digest of the protocol: as §1
The next assay has as its system CP269. The description is as above. The settings on record: P. falciparum in erythrocytes, SYBR Green DNA, 72 h; series mostly up to 28.7 µM. Put shortly: as §1
In the next assay the test system is CP286. The assay is described as above. The conditions noted are these: P. falciparum in erythrocytes, SYBR Green DNA, 72 h; series mostly up to 28.7 µM. A digest of the protocol: as §1
The test system of a further assay is CP291. The description is as above. The conditions noted are these: P. falciparum in erythrocytes, SYBR Green DNA, 72 h; series mostly up to 28.7 µM. Put shortly: as §1
The next assay concerns CP315. The description is as above. The settings on record: P. falciparum in erythrocytes, SYBR Green DNA, 72 h; series mostly up to 28.7 µM. Put shortly: as §1
The test system of a further assay is CP329. Described as above. The settings on record: P. falciparum in erythrocytes, SYBR Green DNA, 72 h; series mostly up to 28.7 µM. A digest of the protocol: as §1
Assay [8] in a line: qHTS for Inhibitors of Plasmodium falciparum (GB4) proliferation (AID 504315). Note: potency is the fitted concentration of half-maximal effect; nearly all actives have a fitted effect of over 50% in size. A digest of the protocol:
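Parasite growth measured as SYBR Green DNA fluorescence (ex 485, em 535 nm) after overnight lysis following 72 h culture at 37 °C, 0.3% parasitemia, 2.5% hematocrit. Values normalized against DMSO and 0.29 uM artemisinin controls, with plate-stack correction.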

Inconclusive results are not listed. Unmarked numbers belong to inactive results. Active and inactive are the calls of the source. Unless noted, calls come from the whole dose curve; as a rule, active = well fitted curve in the direction sought with a large enough effect; inconclusive = small, poorly fitted or top-dose-only effect, or another doubt; inactive = no such curve, though single readings can be large; an effect the other way counts as inactive or inconclusive.

Sequence of Luciferin 4-monooxygenase (Photinus pyralis) (P08659 whole entry, looked up): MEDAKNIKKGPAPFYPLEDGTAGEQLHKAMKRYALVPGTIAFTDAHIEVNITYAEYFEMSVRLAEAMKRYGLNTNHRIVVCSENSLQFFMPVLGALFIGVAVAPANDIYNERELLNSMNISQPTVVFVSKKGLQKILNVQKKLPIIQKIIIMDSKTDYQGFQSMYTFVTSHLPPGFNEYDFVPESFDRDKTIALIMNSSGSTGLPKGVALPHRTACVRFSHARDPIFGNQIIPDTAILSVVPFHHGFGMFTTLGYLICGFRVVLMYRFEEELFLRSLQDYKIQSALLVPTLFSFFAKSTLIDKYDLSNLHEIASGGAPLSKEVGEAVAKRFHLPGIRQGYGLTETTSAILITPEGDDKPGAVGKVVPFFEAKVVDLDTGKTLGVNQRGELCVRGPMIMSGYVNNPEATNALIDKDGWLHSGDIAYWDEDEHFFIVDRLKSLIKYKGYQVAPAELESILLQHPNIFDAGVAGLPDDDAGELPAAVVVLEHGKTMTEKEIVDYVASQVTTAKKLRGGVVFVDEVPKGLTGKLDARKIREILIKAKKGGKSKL
Sequence of ATP-dependent 6-phosphofructokinase (Trypanosoma brucei brucei) (O15648 whole entry, looked up): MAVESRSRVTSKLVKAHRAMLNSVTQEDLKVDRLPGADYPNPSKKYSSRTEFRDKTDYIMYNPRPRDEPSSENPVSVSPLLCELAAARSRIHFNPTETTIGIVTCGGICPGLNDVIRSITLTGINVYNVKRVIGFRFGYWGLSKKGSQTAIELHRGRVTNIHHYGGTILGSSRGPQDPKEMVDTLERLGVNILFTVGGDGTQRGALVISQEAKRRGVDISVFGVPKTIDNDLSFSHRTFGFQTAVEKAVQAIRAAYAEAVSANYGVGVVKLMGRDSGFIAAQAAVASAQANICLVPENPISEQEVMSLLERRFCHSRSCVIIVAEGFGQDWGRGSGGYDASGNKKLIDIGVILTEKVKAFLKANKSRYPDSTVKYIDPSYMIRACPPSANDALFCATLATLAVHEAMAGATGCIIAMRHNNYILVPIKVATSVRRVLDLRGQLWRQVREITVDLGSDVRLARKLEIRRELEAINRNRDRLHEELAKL
Sequence of Ubiquitin carboxyl-terminal hydrolase 1 (Homo sapiens) (O94782 whole entry, looked up): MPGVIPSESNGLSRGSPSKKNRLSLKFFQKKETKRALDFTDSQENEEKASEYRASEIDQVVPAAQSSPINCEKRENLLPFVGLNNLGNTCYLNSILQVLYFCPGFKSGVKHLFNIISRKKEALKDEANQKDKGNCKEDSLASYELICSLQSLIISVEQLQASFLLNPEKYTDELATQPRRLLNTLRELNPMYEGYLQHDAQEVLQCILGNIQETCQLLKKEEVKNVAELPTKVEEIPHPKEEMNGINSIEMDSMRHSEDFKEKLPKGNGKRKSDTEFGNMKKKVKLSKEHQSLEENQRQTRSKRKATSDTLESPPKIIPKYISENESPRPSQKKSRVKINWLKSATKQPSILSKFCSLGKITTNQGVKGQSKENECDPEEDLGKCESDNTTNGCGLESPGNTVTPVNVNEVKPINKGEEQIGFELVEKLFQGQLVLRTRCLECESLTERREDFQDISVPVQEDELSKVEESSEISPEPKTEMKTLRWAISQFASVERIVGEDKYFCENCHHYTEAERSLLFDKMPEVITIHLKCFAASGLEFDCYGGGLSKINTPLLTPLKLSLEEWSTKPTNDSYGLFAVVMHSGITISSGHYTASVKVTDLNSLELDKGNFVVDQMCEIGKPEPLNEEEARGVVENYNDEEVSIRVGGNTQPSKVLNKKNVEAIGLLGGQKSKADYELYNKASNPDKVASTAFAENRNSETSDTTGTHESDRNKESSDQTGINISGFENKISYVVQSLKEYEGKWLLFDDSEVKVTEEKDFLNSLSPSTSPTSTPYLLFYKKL

As to `CC#CCN1c2ccccc2[C@]23C[C@@H](C(=O)OC)N(S(=O)(=O)c4ccc5c(c4)OCCN5C)C2=NC(C(=O)OC)=C(C(=O)OC)[C@H]13`, the Potency result in assay [1] was “inactive”.
Regarding `O=C(O)c1ccccc1-c1c2ccc(=O)cc-2oc2cc(O)ccc12`, the Potency entry (in [2]; in assay [4]; in [5]; in assay [6]; in assay [7]; in the assay on CP203) was “inactive” throughout. In addition, the Potency entry with CP215, in the assay on CP266, with CP269, in the assay with CP286, in the assay with CP291 and in the assay with CP315 was “inactive” in each case. Moreover, the Potency entry in the assay with CP329 is “inactive”. For the same molecule, in assay [3], the activity change, negative = inhibition is -94.3% [at 11.4 µM].
Take `Cc1ccc(S(=O)(=O)N2CCc3nc(COc4ccccc4)c4c(c3C2)CO[C@@H](C)C4)cc1`: the Potency result in assay [1] is “inactive”.
With `CC#CCN1c2ccccc2[C@]23C[C@@H](C(=O)OC)N(C(=O)C4CCC4)C2=NC(C(=O)OC)=C(C(=O)OC)[C@H]13`, the Potency entry in assay [1] is “inactive”.
`COC(=O)C1=C(C(=O)OC)[C@@H]2Nc3ccccc3[C@@]23C[C@@H](C(=O)OC)N(S(=O)(=O)c2ccc(Br)cc2)C3=N1`: the Potency result in [1] is “inactive”. The Potency in [8] is 1900 nM (active).
Consider `COC(=O)C1=C(C(=O)OC)[C@@H]2Nc3ccccc3[C@@]23C[C@@H](C(=O)OC)N(C(=O)CC(C)C)C3=N1`, for which the Potency entry in [1] was “inactive”.
On to `COC(=O)C1=C(C(=O)OC)[C@@H]2N(C)c3ccccc3[C@@]23C[C@@H](C(=O)OC)N(S(=O)(=O)c2ccc([N+](=O)[O-])cc2)C3=N1`, for which, in assay [1], the Potency result is “inactive”. Besides, the Potency in assay [8] is 1690 nM (active).
On to `C=CCN1c2ccccc2[C@]23C[C@@H](C(=O)OC)N(S(=O)(=O)c4ccc(C(F)(F)F)cc4)C2=NC(C(=O)OC)=C(C(=O)OC)[C@H]13`, for which the Potency result in [1] is “inactive”.
